Experimental data: article PMC7883291

Experiments:
Assay in all cases: cross-link between two proteins; cross-linking mass spectrometry
[1] = molecular target: Acyl carrier protein, mitochondrial (UniProt P52505)
[2] = molecular target: NADH dehydrogenase [ubiquinone] 1 beta subcomplex subunit 11, mitochondrial (UniProt Q8HXG5)
[3] = molecular target: T1, Cytochrome b-c1 complex subunit 2, mitochondrial (UniProt P23004)
T1 sequence: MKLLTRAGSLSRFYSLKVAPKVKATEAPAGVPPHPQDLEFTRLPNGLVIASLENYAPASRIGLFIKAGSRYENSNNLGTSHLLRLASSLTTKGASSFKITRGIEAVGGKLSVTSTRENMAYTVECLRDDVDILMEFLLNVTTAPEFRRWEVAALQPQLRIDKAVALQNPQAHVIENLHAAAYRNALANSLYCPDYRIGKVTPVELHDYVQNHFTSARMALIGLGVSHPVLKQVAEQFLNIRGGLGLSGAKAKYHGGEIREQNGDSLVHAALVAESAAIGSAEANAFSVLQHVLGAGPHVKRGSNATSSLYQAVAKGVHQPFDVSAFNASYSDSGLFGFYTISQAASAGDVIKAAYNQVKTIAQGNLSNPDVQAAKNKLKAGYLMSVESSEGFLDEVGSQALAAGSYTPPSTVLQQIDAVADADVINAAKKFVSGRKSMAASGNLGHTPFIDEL

[4] = molecular target: NADH dehydrogenase [ubiquinone] 1 alpha subcomplex subunit 9, mitochondrial (UniProt P34943)
NADH dehydrogenase [ubiquinone] 1 alpha subcomplex subunit 9, mitochondrial, sequence (P34943 whole entry, one chain of several): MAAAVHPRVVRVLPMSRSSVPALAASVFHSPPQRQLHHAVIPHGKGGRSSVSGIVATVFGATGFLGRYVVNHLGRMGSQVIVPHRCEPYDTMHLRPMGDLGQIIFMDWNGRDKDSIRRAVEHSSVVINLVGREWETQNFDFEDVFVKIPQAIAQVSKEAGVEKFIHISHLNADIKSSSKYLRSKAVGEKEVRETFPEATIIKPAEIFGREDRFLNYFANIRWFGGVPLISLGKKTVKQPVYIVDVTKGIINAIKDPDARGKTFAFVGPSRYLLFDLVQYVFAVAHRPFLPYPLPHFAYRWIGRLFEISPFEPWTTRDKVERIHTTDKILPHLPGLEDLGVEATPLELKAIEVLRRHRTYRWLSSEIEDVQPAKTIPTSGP

NADH dehydrogenase [ubiquinone] 1 beta subcomplex subunit 11, mitochondrial, sequence (Q8HXG5 whole entry, one chain of several): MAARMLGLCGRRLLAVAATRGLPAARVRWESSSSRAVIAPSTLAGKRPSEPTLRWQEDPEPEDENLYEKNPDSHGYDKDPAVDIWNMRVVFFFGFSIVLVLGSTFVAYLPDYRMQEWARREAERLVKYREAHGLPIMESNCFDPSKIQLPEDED

Question: How did the “listed as a hit” value [1] turn out when G5E543 was run?
Answer: Its value is “yes”.

Question: What about the “listed as a hit” value [2] of the same substance?
Answer: The value was “yes”.

Question: Which “listed as a hit” value [3] does the source give for A0A3Q1MBD7 here?
Answer: The value was “yes”.

Question: A8WFQ0 was tested. Which “listed as a hit” value [4] did it give?
Answer: Its value is “yes”.
